From PubChem BioAssay AID1233 (SRMLSC, 2008)
Results with a measured potency or affinity are listed apart.

molecular target: HMG-CoA reductase [Enterococcus faecalis] (UniProt Q9FD70); assay: class II HMG-CoA reductase inhibition potency – biochemical, Enterococcus faecalis, confirmation (AID 1233);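 also: 0% = full reaction carrier wells and 100% = background wells lacking mevalonate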; details: purified E. faecalis HMGR, NADPH absorbance 340 nm kinetics; series mostly up to 100 µM; inhibition: at the top concentration

inhibition, inactive:
CN(C)CCCN(Cc1ccccc1)C(=S)Nc1ccc(SC(F)F)cc1 -2.21%
COc1ccc2oc(=Nc3ccc(C(=O)O)cc3)c(C(=O)NCc3ccco3)cc2c1 -5.55%
O=C1CN(C(=O)CSc2nc3cc(Cl)ccc3c(=O)n2Cc2ccccc2)c2ccccc2N1 -1.36%
C=CCn1cnc2c(c1=O)c1nc3ccccc3nc1n2/N=C/c1cc(OC)c(OC)c(OC)c1 -0.47%
CC(C)(C)Cc1nnc(NS(=O)(=O)c2ccccc2)s1 -3.39%
O=C(COC(=O)CSc1cc(Cl)ccc1Cl)Nc1ncc(C(F)(F)F)cc1Cl -8.13%
Cc1nc([N+](=O)[O-])c(Br)n1CC(=O)c1cccc([N+](=O)[O-])c1 -5.09%
Cc1cc(Nc2cccc([N+](=O)[O-])c2)c2ccccc2n1 -2.62%
CCOC(=O)c1nnn(-c2ccc(OC)cc2)c1N -6.25%
COC(=O)CNC(=O)c1cc(OC)cc(OC)c1 -3.23%
CS(=O)(=O)N(CC(N)=O)c1cccc(Br)c1 -5.05%
CCOC(=O)c1cnn(-c2nc(-c3ccccc3)cs2)c1C(F)(F)F -2.29%
O=C(CCc1ccccc1)Nc1ncc2c(n1)CCCC2=O -1.28%
Cc1cccc(-n2nc(C)cc2N)c1 -1.66%
CCOC(=O)C1CCN(C(=O)c2c(-c3ccccc3)noc2C)CC1 -3.39%
CSc1ccccc1C(=O)NCc1ccccc1 -2.21%
CN(C=O)CP(=O)(O)CN1CCCCC1 -2.44%
ON/C=N/C(=S)Nc1ncc(C(F)(F)F)cc1Cl -7.37%
CCc1cccc2c(C#N)cn(CCOc3ccccc3OC)c12 -1.17%
CCOc1cc(S(=O)(=O)N(CC)CC)c(OCC)cc1-n1cnnn1 -0.8%
CC(=O)N(C)c1nc(N)n(-c2ccccc2)n1 -3.93%
CC(C)(C)c1ccc(C(=O)Nc2ccc(NC(=O)c3ccco3)cc2)cc1 -4.08%
CCCCC(=O)Nc1cc(OCC)c(NC(=S)NC)cc1OCC -3.85%
CCCn1c(SCC(=O)N2CC(=O)Nc3ccccc32)nc2ccccc21 -0.99%
O=C(Nc1ccccc1)Nc1ccc2ocnc2c1 -4.39%
Cc1nnc(SCc2ccccc2Cl)n1CC1CCCO1 (stereo not drawn) -1.03%
CCc1ccc(NC(=O)CN2C(=O)C(=O)N(Cc3ccccc3)C2=O)cc1 -2.36%
Brc1c(NC2=NCCN2)ccc2nccnc12 -4.78%
CN(Cc1nc(-c2cnccn2)no1)C1CC(C)(C)NC(C)(C)C1 -4.08%
C=CCn1cnc2c(nnn2-c2ccc(Cl)cc2)c1=O -3.27%
COc1ccccc1C(=O)NCC(=O)NC1CCCc2ccccc21 (stereo not drawn) -2.96%
CC(=O)N1CC2(C)CN(C(C)=O)CC(C)(C1)C2 -9.15%
CCOc1ccc(/C(O)=C2/C(=O)C(=O)N(CC3CCCO3)C2c2ccco2)cc1 (stereo not drawn) -5.36%
COc1ccc(C2C(C(C)=O)=C(Nc3ccccc3)CC(C)(O)C2C(C)=O)cc1OC (stereo not drawn) -6.21%
Cc1ccc(-n2c(SCC(=O)N(C)C3CCS(=O)(=O)C3)nc3ccccc3c2=O)cc1 (stereo not drawn) -7.95%
CN(C(=O)CCN1C(=O)C(C)(C)Nc2ccccc21)c1ccccc1 -11.7%
CCN(CCNCC(O)COCc1ccc(Cl)cc1)c1cccc(C)c1 (stereo not drawn) -8.18%
CCOC(=O)C1CCN(C(=O)CN(c2ccc3c(c2)OCCO3)S(C)(=O)=O)CC1 -2.07%
